In ChEMBL document CHEMBL4513216, “Probing the Open Global Health Chemical Diversity Library for Multistage-Active Starting Points for Next-Generation Antimalarials” (ACS Infect Dis, 2020) one finds INHIBITION data, which are given here for 51 molecules.

The whole screen tested about 65,000 compounds, of which about 2,100 (3.2%) showed an effect of 50% or more. The median lay at about -52%. The list comes from a sample in which strong results are over-represented; it also holds similar structures and randomly drawn compounds.

The test system of the assay is Plasmodium falciparum. The experiment in a line: Screen against P. falciparum Asexual Blood Stage (ABS), at 5uM. The format is functional, Dd2. To be noted: tested at 5 uM.
As for `CCc1[nH]c(C2(N)CCCC2)nc(=O)c1C`, the INHIBITION was -32.3%. Under `CC(C)[C@@H]1CN(C(=O)C2(c3ccccc3)CCN(C)CC2)C[C@H]1N(C)C` stands 83.7%; under `Cc1c(C(=O)O)nnn1Cc1cccc(C(F)(F)F)c1`, -66.5%; under `Nc1ncccc1CN1C[C@H]2CC[C@@H](C1)N(CC1CC1)C2=O`, -61.3%. Under `CN1CC[C@@H]2OC[C@H](C(=O)N(C)Cc3ccccn3)C[C@@H]2C1` stands -138%; under `CC(N)Cc1ccccc1Sc1ccccc1` (stereo unspecified), 78.3%. Then `CCCC1CCCN(Cc2csc(-c3ncccn3)n2)CC1` (stereo unspecified), with 74.9%. As for `CC(Cn1cncn1)NCc1ccc2nonc2c1` (stereo unspecified), the INHIBITION is on record as -92.4%.

Regarding `CN(C)[C@@H]1CN(C(=O)COc2cccc(F)c2)C[C@H]1O`, the INHIBITION worked out at -21.2%. Then `O=C1CC2(CCN(CC3CC3)C2)CN1c1cccnc1` (stereo unspecified), with -58.5%; and `Cc1nc(C(=O)N[C@H]2COC[C@@H]2N2CCCCC2)cs1`, with -260%; and `Cc1ncc(CN2CCC3(CCCN(CC4CCC4)C3)C2)cn1` (stereo unspecified), with -45.2%. Then `CC(Cn1cccn1)NCc1ccc(Cl)s1` (stereo unspecified), with -30.2%.

As to `CCN1CCC2(CC1)CC(NCc1ccncc1)c1ccccc1O2` (stereo unspecified), the INHIBITION is listed as 77.7%. Turning to `CCS(=O)(=O)N1CCN(C)c2ncccc2C1`, the INHIBITION is -45.7%. Then `CC(C)N1CCC2(CCCN(c3nccc(C(F)(F)F)n3)C2)CC1`, with 81.9%. With `Cc1ccccc1-n1cc(C2=CCN(CCN3CCOCC3)CC2)cn1`, the INHIBITION was -4.21%.

For the molecule `CN1CCC2(CC1)CNC(=O)c1ccccc1O2`, the INHIBITION is recorded as -102%. Then `CCOCC(=O)NC(C)Cc1ccccc1Br` (stereo unspecified), with -68.7%. On to `CCN1c2ccc(-c3cncn3CCCn3ccnc3C)cc2CC1C` (stereo unspecified), for which the INHIBITION is 86.6%.

With `CCc1nc(-c2ccc(C(=O)N3CCC4(CC3)OCCO4)cc2)no1`, the INHIBITION is reported as -52.5%. Then `Cc1nc(-c2cccc(N3CCC(N4CCCC4)CC3)c2)cs1`, with 71.6%. For `c1cncc(-c2ccc3c(c2)CCC32CCN(Cc3ccco3)CC2)c1`, the INHIBITION was 73.9%. Under `Cc1cccc(CNC(CN2CCN(C)CC2)c2ccccc2)c1` (stereo unspecified) stands 83.5%; under `Cc1nc(-c2ccc(F)c(F)c2)cc(C2CCNCC2)n1`, 84.1%; under `O=C(Cc1cccs1)N1C[C@@H]2OCCN(CC3CCCC3)[C@@H]2C1`, -96.4%. For the molecule `Cc1noc(C)c1CN1CCOCC12CCN(c1nccs1)CC2`, the INHIBITION is given as -91.6%. Then `CN(c1ncccc1C#N)C1CCN(CCc2ccncc2)CC1`, with 30.8%; and `O=C(C1CC1)N1CCC2(CC1)CNCCO2`, with -34.5%; and `O=C1N(Cc2ccc(F)c(F)c2)CCCC1(O)CNCC1CCCCC1` (stereo unspecified), with 74.1%. On to `COc1ccc(CNCc2ccnc(N3CCCC3)c2)c(OC)c1`, for which the INHIBITION was 73.6%.

Take `CNc1nc(C)cc(NCc2cc(C)cc3c(C)c(C)[nH]c23)n1`: the INHIBITION is on record as 92.7%. Under `CC(C)CN1CCC2(CC1)CN(C(=O)C(C)C)C2` stands -69.1%; under `c1cncc(OC[C@@H]2CC[C@H]3[C@H](CCN3Cc3cccs3)O2)c1`, -15.5%. Under `Cc1cc2nc(-c3cn(C4CCNCC4)nn3)[nH]c2cc1C` stands 87.5%; under `Fc1ccc2[nH]c(C3CCCN3Cc3c[nH]cn3)nc2c1` (stereo unspecified), 81%. Regarding `O=C(C1CCOCC1)N1C[C@H]2CNC[C@H]2C1`, the INHIBITION was found to be 52.6%. Turning to `CC[C@@H]1N(CC2CC2)CCC[C@]12CCC(=O)N2`, the INHIBITION was -57.5%. For the molecule `CCc1nc(N)nc(N2CCCC3(CCN(C)CC3)CC2)c1C`, the INHIBITION is listed as 76.1%. As for `CC(C)N1CCN(C)C2(CCN(C(=O)c3ccnnc3)CC2)C1=O`, the INHIBITION is -37.3%. Under `Cc1nccc([C@@H]2C[C@@H]3CCN(Cc4ccco4)C[C@H]3O2)n1` stands -17.2%; under `Cc1ccc(Oc2cc(F)ccc2O[C@@H]2CCC[C@@H](N)[C@H]2O)cc1`, 91.1%; under `NC(=O)N1C[C@H]2CN(Cc3nccs3)C[C@H]2C1`, -12%. `OCCCN(CCc1cccc(F)c1)C1CC1`: the INHIBITION is on record as -63.8%. As to `CC(C)(C)CN1CCCC2(CCN(C(=O)c3ccc(O)nc3)C2)C1` (stereo unspecified), the INHIBITION was -154%. Under `O=C1Nc2ccccc2CC12CCCN2Cc1ccccn1` (stereo unspecified) stands -60.5%.

Consider `CCc1ccc(OCC(=O)N2CCN(CC)CC2)cc1`, for which the INHIBITION was -123%. On to `Cc1cc(CNC2(c3ccccc3)CCCCC2)on1`, for which the INHIBITION is listed as 9.53%. As for `COc1ccccc1C(C)(C)NCc1ccc(C)o1`, the INHIBITION is 77.9%. Then `O=C(c1cc(-n2cnnn2)ccc1Cl)N1CCC2(CC1)OCCO2`, with -29.7%; and `CN1CCN([C@@H]2CN(C(=O)c3ccnnc3)[C@@H]3CCCO[C@H]23)CC1`, with -103%.
